# Measurements: PubChem BioAssay AID800 (PCMD, 2007)
# Hit rate of the full screen: of about 220,000 compounds, about 650 (0.3%) were called active. No stated cut-off is given here; in the data, active means inhibition above about 40%; inactive means the rest. The sample as a whole holds a higher share of actives than the screen did.
# Target: Coagulation factor XII (Homo sapiens) (UniProt P00748)
# Assay: human FXIIa protease inhibitors, primary screen, biochemical, 1536-well (AID 800);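 further: 0% = enzyme with no compound and 100% = blank without enzyme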
# Details: purified FXIIa, Boc-QGR-AMC fluorogenic substrate, 2 h; at 5 µM; stronger effect = higher value
# Coagulation factor XII (Homo sapiens), sequence (P00748 20-372 limits assumed): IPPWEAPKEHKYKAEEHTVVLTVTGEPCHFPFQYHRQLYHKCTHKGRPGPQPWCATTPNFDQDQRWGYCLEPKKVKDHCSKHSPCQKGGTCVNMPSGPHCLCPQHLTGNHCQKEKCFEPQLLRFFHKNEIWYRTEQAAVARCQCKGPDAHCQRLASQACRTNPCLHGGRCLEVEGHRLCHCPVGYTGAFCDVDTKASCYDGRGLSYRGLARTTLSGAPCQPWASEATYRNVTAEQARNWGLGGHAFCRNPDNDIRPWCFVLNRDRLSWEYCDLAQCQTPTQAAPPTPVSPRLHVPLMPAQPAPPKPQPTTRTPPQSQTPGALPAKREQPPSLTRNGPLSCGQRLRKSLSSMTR
# Coagulation factor XII (Homo sapiens), sequence (P00748 373-615 limits assumed): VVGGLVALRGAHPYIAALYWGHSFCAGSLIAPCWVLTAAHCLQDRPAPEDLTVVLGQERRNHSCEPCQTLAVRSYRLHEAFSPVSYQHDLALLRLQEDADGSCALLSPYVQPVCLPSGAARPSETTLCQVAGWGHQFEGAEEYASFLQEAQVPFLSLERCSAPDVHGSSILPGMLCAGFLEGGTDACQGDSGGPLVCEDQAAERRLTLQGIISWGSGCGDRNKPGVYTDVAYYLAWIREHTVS
row,SMILES,inhibition
1,Cc1cc(=O)[nH]c(S)c1C#N,-0.28% (inactive)
2,COC(=O)CSc1ncnc2c1cnn2-c1ccc(C)cc1C,5.55% (inactive)
3,CN(Cc1ccccn1)Cc1nc(-c2ccc(Cl)cc2)no1,103% (active)
4,O=c1[nH]nc(SCCS(=O)(=O)c2ccc(F)cc2)n1-c1ccccc1C(F)(F)F,6.99% (inactive)
5,CC(C)S(=O)(=O)c1csc(NC(=O)Nc2ccc(Cl)cc2)c1Cl,6.02% (inactive)
6,Cc1cccc(NC(=O)c2ccc3ccccc3n2)n1,16% (inactive)
7,CCOC(=O)NNc1cc(C(F)(F)F)ccn1,9.46% (inactive)
8,CN(c1ccc(OCC(=O)NC2=NCCS2)cc1)S(=O)(=O)c1ccc(F)cc1,7.4% (inactive)
9,CN(c1ccccn1)c1ncnc2[nH]ncc12,3.53% (inactive)
10,O=C1NNC(c2ccccc2)=N/C1=C\c1ccc(Cl)cc1,0.78% (inactive)
11,CCN(CC)CCC(c1ccc2c(c1)OCO2)c1c(OC)cc(OC)c2c(-c3ccccc3)cc(=O)oc12 (stereo not given),8.45% (inactive)
12,CCOc1cc(CN2CCN(C(=O)CC(C)C)CC2)ccc1OC,-3.42% (inactive)
13,CSCC[C@H](NC(=O)CCCn1nnc2ccccc2c1=O)C(=O)O,4.87% (inactive)
14,CCc1cccc(CC)c1NC(=S)Nc1ccc2cn[nH]c2c1,10% (inactive)
15,Cc1c(C#N)c2ncn(CC#N)c(=O)c2n1-c1ccccc1,7.67% (inactive)
16,CCc1ccc(S(=O)(=O)NCC(O)COc2ccc(OC)cc2)cc1 (stereo not given),6.59% (inactive)
17,CSc1nc(C)nc(C2CC2)c1C#N,1.66% (inactive)
18,C=CCn1c(=S)sc2c(=O)[nH]c(C)nc21,1.68% (inactive)
19,O=C(NC1CC1)C1=C[C@H](c2c[nH]c3ccccc23)C[C@H](OCc2ccc(CO)cc2)O1,1.62% (inactive)
20,O=C(COc1ccc(Cl)cc1[N+](=O)[O-])N1CCCCC1,2.91% (inactive)

row,SMILES,inhibition
1,Nc1nc(Sc2ncccc2[N+](=O)[O-])n[nH]1,7.38% (inactive)
2,Cc1ccccc1Nc1c(-c2ccccc2)nc2ncccn12,5.54% (inactive)
3,COC(=O)c1cc(S(=O)(=O)N2CCC(C(N)=O)CC2)oc1C,1.7% (inactive)
4,CCN(CC)C(=O)CC(c1ccc2c(c1)OCO2)c1c(OC)cc(OC)c2c(-c3ccccc3)cc(=O)oc12 (stereo not given),-2.49% (inactive)
5,COc1ccc(SCCN2CCN(CC(C)C)CCC2=O)cc1,7.64% (inactive)
6,CC(C)(C)CN1C(=O)C(=O)NC[C@H]1Cc1cccc2ccccc12,4.1% (inactive)
7,Cc1nc(N)[nH]c(=O)c1Oc1cccc(C(F)(F)F)c1,3.61% (inactive)
8,O=C(NC1CCN(Cc2ccccc2)CC1)c1ccc(Oc2cc(Cl)cc(Cl)c2)o1,6.33% (inactive)
9,Cc1cc(C)cc(OCC(=O)O/N=C(\N)Cc2ccc([N+](=O)[O-])cc2)c1,0.85% (inactive)
10,COc1ccc(Nc2ncnc3sc(-c4ccccc4)cc23)c(OC)c1,4.94% (inactive)
11,CCOCCn1c(-c2ccccc2)nc2ccccc21,9.94% (inactive)
12,O=C(COC(=O)CCc1nc2ccccc2c(=O)[nH]1)Nc1ccc(N2CCOCC2)cc1,1.95% (inactive)
13,COc1ccc(Cl)cc1S(=O)(=O)N1CCC(O)(c2ccc(Cl)cc2)CC1,3.43% (inactive)
14,CCCc1ccc(C(=O)[C@@H]2[C@@H](C(C)=O)N3c4ccc(F)cc4C=C[C@@H]3[C@@]23C(=O)Nc2ccccc23)cc1,8.48% (inactive)
15,COc1ccc(C2/C=C\CN(S(=O)(=O)c3cccs3)CC(=O)N2Cc2ccc(F)cc2)cc1 (stereo not given),9.45% (inactive)
16,CSCC[C@H](NC(=O)NC1CCCC1)C(=O)O,0.35% (inactive)
17,C=C(C)C(=O)O[C@H]1C/C(C)=C\C(=O)/C=C(\C)[C@H](O)[C@@H]2OC(=O)C(=C)[C@@H]21,8.34% (inactive)
18,COc1ccc(CCNC(=O)CCn2c(=O)oc3ccccc32)cc1OC,7.51% (inactive)
19,COc1ccccc1-c1c(C#N)c(N)nc2c1CCC2,-2.02% (inactive)
20,NS(=O)(=O)c1ccc(CCNC(=O)NC2CCCCC2)cc1,15% (inactive)

row,SMILES,inhibition
1,CCOC(=O)c1c(N)sc2c1CCCC2=O,5.97% (inactive)
2,CC/C(=N\NC(=S)NC(C)C)c1ccc(OC(F)F)cc1,52.2% (active)
3,COCc1cc(=O)[nH]c(-c2ccc(C(F)(F)F)cc2)n1,8.57% (inactive)
4,O=C(Nc1cccc(S(=O)(=O)NC2=NCCC2)c1)C1CCCCC1,14.4% (inactive)
5,CC(C)(C)c1cc(C(=O)N/N=C/c2ccc([N+](=O)[O-])s2)n[nH]1,7.22% (inactive)
6,Cc1cccc(NC(=O)c2nc[nH]c2C(=O)NCC(=O)OCc2ccccc2)c1,7.76% (inactive)
7,O=C(O)C(F)(F)C(NCc1ccccc1)c1ccccc1 (stereo not given),18.5% (inactive)
8,CNC(=O)c1cccc2nc3ccccc3nc12,6.68% (inactive)
9,Cc1ccc(-n2ncc3c2ncn2nc(-c4ccco4)nc32)c(C)c1,14.2% (inactive)
10,O=C(NNC(=S)NC1CC2CCC1C2)c1ccc(Cl)cc1 (stereo not given),7.4% (inactive)
11,CCc1nnc(NC(=O)CCC(=O)NCc2ccccc2OC)s1,15% (inactive)
12,COc1ccc(SC[C@H](Cc2ccccc2)N2CCN(CCc3ccccc3)CCC2=O)cc1,9.1% (inactive)
13,CN=C1C=C/C(=N/N=c2\ccn(O)cc2C)C=C1C,12.1% (inactive)
14,COc1ccc2[nH]c(C(=O)Nc3ccccc3Cl)cc2c1,6.03% (inactive)
15,O=C(Nc1nnc(Cc2ccc(Cl)cc2)s1)c1ccncc1,2.31% (inactive)
16,COC(=O)[C@H](Cc1ccccc1)NC(=O)Nc1ccc(OC)cc1,4.58% (inactive)
17,Nc1ccccc1Sc1cc(Cl)nnc1Cl,12.7% (inactive)
18,S=c1[nH]nc(-c2cc(-c3ccsc3)n[nH]2)n1-c1ccccc1,4.05% (inactive)
19,CCOC(=O)c1c(C)oc(C)c(C(=O)OCC)c1=O,8.51% (inactive)
20,Cc1ccc(NNC(=O)C2CCC2)cc1C,10.5% (inactive)
